# Activity calls are given as the source filed them. The calls were made as follows: active = hit-call score of the fitted dose curve at least 0.9, where 1 is the maximum; inactive = score below 0.9.
# How the values were obtained:
# [1] = ATG_CRE_CIS: Attagene CIS-FACTORIAL HepG2 Assay for human cAMP Responsive Element (CRE) binding protein 3 (AID 2282926); details: HepG2 CRE cis-reporter, Attagene multiplexed mRNA; actives raise or lower the signal
# Procedure, shortened: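 Multiplexed transcription-unit reporters transfected into HepG2; 24 h dosing; RT-PCR/capillary electrophoresis fluorescence read-out; bidirectional fit vs DMSO.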
# [2] = biological target: CCAAT/enhancer-binding protein beta (Homo sapiens) (UniProt P17676); test: ATG_C_EBP_CIS: Attagene CIS-FACTORIAL HepG2 Assay for human CCAAT/Enhancer Binding Protein (C/EBP) beta (AID 2282927); details: HepG2 Attagene cis-factorial transcription factor reporter; actives raise or lower the signal
# Sequence of CCAAT/enhancer-binding protein beta (Homo sapiens) (P17676 whole entry, looked up): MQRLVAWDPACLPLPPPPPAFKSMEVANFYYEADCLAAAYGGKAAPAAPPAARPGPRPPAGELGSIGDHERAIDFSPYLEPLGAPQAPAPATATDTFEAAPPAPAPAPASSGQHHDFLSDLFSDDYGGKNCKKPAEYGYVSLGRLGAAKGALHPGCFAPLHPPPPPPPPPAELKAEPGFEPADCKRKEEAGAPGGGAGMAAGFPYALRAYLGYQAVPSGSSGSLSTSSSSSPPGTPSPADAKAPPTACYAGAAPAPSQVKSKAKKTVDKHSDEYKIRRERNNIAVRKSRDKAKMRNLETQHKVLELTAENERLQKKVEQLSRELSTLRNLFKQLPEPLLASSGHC
# Procedure, shortened: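 HepG2 transiently transfected with multiplexed reporter units under cis-regulatory promoters reporting endogenous C/EBPb activity. After 24 h exposure, reporter mRNA assayed by RT-PCR, fluorescent labelling, HpaI digestion and capillary electrophoresis; bidirectional fitting versus DMSO.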
# [3] = ATG_CMV_CIS: Attagene CIS-FACTORIAL HepG2 Assay for human CMV (Internal Marker) (AID 2282928); details: HepG2 CMV promoter reporter, transcription factor profiling; actives raise or lower the signal;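 also: endpoint acts as a background internal control marker rather than a target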
# Procedure, shortened: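 Endogenous transcription factor activity read in HepG2 via transfected cis-promoter reporter units. After 24 h dosing, reporter mRNA measured by RT-PCR/capillary electrophoresis; gain or loss of signal fit relative to DMSO.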
# [4] = ATG_DR4_LXR_CIS: Attagene CIS-FACTORIAL HepG2 Assay for human Liver X Receptor (LXR), DR4 submotif (AID 2282929); details: HepG2 Attagene DR4 cis-reporter, mRNA transcription; actives raise or lower the signal
# Procedure, shortened: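 Readout: reporter transcript fluorescence after RT-PCR and capillary electrophoresis, fitted bidirectionally against DMSO controls. Human HepG2 liver cells carried transiently transfected multiplexed reporter constructs; endogenous transcription factor activity measured 24 h post-dosing.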
# [5] = biological target: Aryl hydrocarbon receptor (Homo sapiens) (UniProt P35869); test: ATG_Ahr_CIS: Attagene CIS-FACTORIAL HepG2 Assay for human Aryl Hydrocarbon Receptor (Ahr) (AID 2282930); details: HepG2 AhR cis-factorial reporter transcription; actives raise or lower the signal
# Sequence of Aryl hydrocarbon receptor (Homo sapiens) (P35869 whole entry, looked up): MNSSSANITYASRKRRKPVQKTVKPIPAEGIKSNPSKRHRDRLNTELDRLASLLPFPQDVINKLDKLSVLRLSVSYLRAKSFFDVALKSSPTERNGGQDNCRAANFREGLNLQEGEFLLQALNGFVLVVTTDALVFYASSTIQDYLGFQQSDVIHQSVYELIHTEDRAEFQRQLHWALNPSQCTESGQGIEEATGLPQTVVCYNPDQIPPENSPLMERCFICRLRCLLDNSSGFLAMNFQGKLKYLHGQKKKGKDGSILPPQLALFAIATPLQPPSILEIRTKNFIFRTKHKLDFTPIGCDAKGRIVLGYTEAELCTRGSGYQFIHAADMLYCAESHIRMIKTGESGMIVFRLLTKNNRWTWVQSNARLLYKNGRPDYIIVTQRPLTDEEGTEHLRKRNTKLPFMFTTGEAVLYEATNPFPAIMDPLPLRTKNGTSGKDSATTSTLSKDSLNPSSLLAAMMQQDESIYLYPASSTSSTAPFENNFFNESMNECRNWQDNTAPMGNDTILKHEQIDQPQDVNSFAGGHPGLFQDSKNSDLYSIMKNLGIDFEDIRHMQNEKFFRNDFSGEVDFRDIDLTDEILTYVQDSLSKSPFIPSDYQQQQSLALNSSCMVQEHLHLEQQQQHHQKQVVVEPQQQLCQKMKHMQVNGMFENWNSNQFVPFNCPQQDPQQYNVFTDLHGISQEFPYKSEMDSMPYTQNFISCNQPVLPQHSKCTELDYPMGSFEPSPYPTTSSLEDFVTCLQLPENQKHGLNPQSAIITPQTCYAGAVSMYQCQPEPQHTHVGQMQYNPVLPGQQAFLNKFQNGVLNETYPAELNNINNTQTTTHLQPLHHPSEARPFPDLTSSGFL
# Procedure, shortened: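 HepG2 cells transiently transfected with cis-element-driven multiplexed reporter units; endogenous AhR activity read as reporter mRNA 24 h after dosing, via RT-PCR, 6-FAM labelling, HpaI digestion and capillary electrophoresis. Bidirectional fit relative to DMSO.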
# [6] = ATG_AP_1_CIS: Attagene CIS-FACTORIAL HepG2 Assay for human Activator Protein 1 (AP-1) (AID 2282931); details: HepG2 Attagene cis-factorial AP-1 reporter mRNA; actives raise or lower the signal
# Procedure, shortened: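 Reporter transcripts were measured 24 h after dosing by RT-PCR and capillary electrophoresis of fluorescent fragments. Cells: HepG2 carrying transfected cis-regulated reporter constructs reading endogenous factor activity. Gain or loss fitted against DMSO.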
# [7] = ATG_AP_2_CIS: Attagene CIS-FACTORIAL HepG2 Assay for human Activator Protein 2 (AP-2) (AID 2282932); details: HepG2 AP-2 cis-reporter, Attagene transcription factor profiling; actives raise or lower the signal
# Procedure, shortened: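 Multiplexed mRNA reporter assay in HepG2: cis-regulated units report endogenous factor activity after 24 h treatment. Fluorescence from capillary electrophoresis of RT-PCR products gives the signal, with DMSO as baseline.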
# [8] = ATG_BRE_CIS: Attagene CIS-FACTORIAL HepG2 Assay for human Bone Morphogenetic Protein (BMP) Response Element (BRE) (AID 2282933); details: HepG2 BMP response element reporter, Attagene transcription factor profiling; actives raise or lower the signal
# Procedure, shortened: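 Fluorescence-labelled reporter cDNA fragments, separated by capillary electrophoresis, gave the signal for this component of a 52-readout multiplex. HepG2 cells were transfected, exposed to chemicals for 24 h, and compared with DMSO using bidirectional fitting.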
# [9] = biological target: Retinoic acid receptor alpha (Homo sapiens) (UniProt P10276); test: ATG_DR5_RAR_CIS: Attagene CIS-FACTORIAL HepG2 Assay for human Retinoic Acid Receptor Alpha (RARE), DR5 submotif (AID 2282934); details: HepG2 Attagene cis-factorial RARE DR5 reporter, mRNA; actives raise or lower the signal
# Sequence of Retinoic acid receptor alpha (Homo sapiens) (P10276 whole entry, looked up): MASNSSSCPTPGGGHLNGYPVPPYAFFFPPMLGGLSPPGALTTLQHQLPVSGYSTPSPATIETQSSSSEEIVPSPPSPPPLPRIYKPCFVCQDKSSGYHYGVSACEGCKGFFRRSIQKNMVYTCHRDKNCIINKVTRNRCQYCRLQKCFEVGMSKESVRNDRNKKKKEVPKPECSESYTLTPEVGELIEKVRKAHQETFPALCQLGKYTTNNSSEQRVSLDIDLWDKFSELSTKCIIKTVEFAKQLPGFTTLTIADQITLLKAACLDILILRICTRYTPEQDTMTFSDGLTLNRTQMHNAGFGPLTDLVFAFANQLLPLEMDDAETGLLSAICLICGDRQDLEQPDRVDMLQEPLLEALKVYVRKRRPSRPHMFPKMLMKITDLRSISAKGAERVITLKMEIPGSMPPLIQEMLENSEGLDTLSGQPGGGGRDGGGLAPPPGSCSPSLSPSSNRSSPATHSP
# Procedure, shortened: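 HepG2 cells transiently transfected with multiplexed reporter units; DR5 cis-element drives reporter through endogenous transcription factors. After 24 h dosing, reporter mRNA quantified by RT-PCR, fluorescent labeling, HpaI digestion and capillary electrophoresis; bidirectional fitting versus DMSO.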
# [10] = biological target: Transcription factor E2F1 (Homo sapiens) (UniProt Q01094); test: ATG_E2F_CIS: Attagene CIS-FACTORIAL HepG2 Assay for human E2F Transcription Factor 1 (AID 2282935); details: HepG2 Attagene cis-reporter, E2F reporter RNA transcripts; actives raise or lower the signal
# Sequence of Transcription factor E2F1 (Homo sapiens) (Q01094 whole entry, looked up): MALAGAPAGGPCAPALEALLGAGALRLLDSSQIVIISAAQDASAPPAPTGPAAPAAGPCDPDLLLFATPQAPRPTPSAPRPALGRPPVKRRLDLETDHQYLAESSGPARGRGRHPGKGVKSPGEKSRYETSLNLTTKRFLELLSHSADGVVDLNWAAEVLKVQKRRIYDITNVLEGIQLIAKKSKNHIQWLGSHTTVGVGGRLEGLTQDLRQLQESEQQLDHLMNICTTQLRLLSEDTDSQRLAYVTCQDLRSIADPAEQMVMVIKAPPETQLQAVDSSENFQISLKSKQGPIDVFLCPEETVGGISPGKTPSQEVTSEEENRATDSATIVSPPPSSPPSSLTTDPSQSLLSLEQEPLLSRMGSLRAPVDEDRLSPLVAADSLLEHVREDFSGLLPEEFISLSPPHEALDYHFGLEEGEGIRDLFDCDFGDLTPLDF
# Procedure, shortened: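 Measures reporter transcript levels via RT-PCR with capillary electrophoresis detection in HepG2 cells harboring cis-regulated reporter units; 24 h post-dose; bidirectional curve fitting with DMSO as baseline.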
# [11] = ATG_E_Box_CIS: Attagene CIS-FACTORIAL HepG2 Assay for human Enhancer Box (E-box) (AID 2282936); details: HepG2 E-box cis-reporter transcription, actives raise or lower the signal
# Procedure, shortened: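 First, HepG2 cells receive multiple cis-regulated reporter constructs by transient transfection. Next, chemicals are applied for 24 h. Finally, reporter mRNA is quantified via RT-PCR and capillary electrophoresis, with DMSO as baseline.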
# [12] = ATG_EGR_CIS: Attagene CIS-FACTORIAL HepG2 Assay for human Early Growth Response 1 (EGR1) (AID 2282938); details: HepG2 Attagene CIS-FACTORIAL EGR reporter mRNA; actives raise or lower the signal
# Procedure, shortened: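 Read-out: fluorescent reporter-mRNA fragments resolved by capillary electrophoresis after RT-PCR, 24 h post-dose in transiently transfected HepG2. Endogenous transcription-factor activity reported via cis-element-regulated reporter units; gain or loss fitted relative to DMSO.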
# [13] = ATG_M_19_CIS: Attagene CIS-FACTORIAL HepG2 Assay for M19 Transcription Factor (Internal Marker) (AID 2282939); details: HepG2 Attagene CIS-FACTORIAL M19 internal marker reporter; actives raise or lower the signal
# Procedure, shortened: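 HepG2, MRTU transient transfection, 24 h dosing. Total RNA → RT-PCR → 6-FAM primer extension → HpaI digest → CE fluorescence. Bidirectional curve fit, DMSO negative control.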
# [14] = ATG_Ets_CIS: Attagene CIS-FACTORIAL HepG2 Assay for human Erythroblast Transformation Specific (ETS) (AID 2282941); details: HepG2 ETS cis-reporter transcription, actives raise or lower the signal
# Procedure, shortened: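 Steps: transfect HepG2 with multiple reporter units; treat compound 24 h; isolate RNA, DNase-treat, reverse-transcribe; PCR-amplify, label with 6-FAM, digest with HpaI; separate by capillary electrophoresis. Activity fitted both directions versus DMSO.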
# [15] = biological target: Hepatocyte nuclear factor 3-beta (Homo sapiens) (UniProt Q9Y261); test: ATG_FoxA2_CIS: Attagene CIS-FACTORIAL HepG2 Assay for human Forkhead box A2 (FOXA2) (AID 2282942); details: HepG2 cis-reporter transcription factor activity, 24 h; actives raise or lower the signal
# Sequence of Hepatocyte nuclear factor 3-beta (Homo sapiens) (Q9Y261 whole entry, looked up): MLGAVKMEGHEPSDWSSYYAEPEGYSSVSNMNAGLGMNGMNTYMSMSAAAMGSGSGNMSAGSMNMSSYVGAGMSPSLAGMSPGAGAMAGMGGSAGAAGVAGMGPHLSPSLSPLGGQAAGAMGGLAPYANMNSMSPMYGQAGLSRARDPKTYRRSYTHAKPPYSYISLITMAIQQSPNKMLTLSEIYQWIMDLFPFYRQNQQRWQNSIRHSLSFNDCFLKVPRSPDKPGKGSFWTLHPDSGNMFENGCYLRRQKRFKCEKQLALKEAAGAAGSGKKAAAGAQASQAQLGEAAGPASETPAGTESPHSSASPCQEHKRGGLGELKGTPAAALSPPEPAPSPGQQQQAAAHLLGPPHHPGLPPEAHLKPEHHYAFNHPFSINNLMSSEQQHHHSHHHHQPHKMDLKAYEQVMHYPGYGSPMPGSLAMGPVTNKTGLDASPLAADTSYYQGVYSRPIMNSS
# Procedure, shortened: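 Readout: fluorescent reporter transcripts resolved by capillary electrophoresis after RT-PCR. Transiently transfected HepG2, 24 h compound exposure, endogenous TF activity at cis promoter elements. Gain or loss of signal fitted relative to DMSO.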
# [16] = ATG_FoxO_CIS: Attagene CIS-FACTORIAL HepG2 Assay for human Forkhead box O (FoxO) (AID 2282943); details: HepG2 Attagene cis-reporter, FoxO element, mRNA; actives raise or lower the signal
# Procedure, shortened: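 HepG2 cells transiently transfected with cis-element-driven reporter units report endogenous FoxO activity. After 24 h chemical exposure, reporter mRNA quantified by RT-PCR, fluorescent labeling, HpaI digestion and capillary electrophoresis; bidirectional fit versus DMSO.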
# [17] = ATG_GATA_CIS: Attagene CIS-FACTORIAL HepG2 Assay for human GATA Binding Protein (AID 2282944); details: HepG2 GATA cis-element reporter, Attagene multiplex mRNA; actives raise or lower the signal
# Procedure, shortened: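 Cells: HepG2, transiently transfected with cis-regulated reporter transcription units. Exposure: 24 h. Detection: RT-PCR plus capillary electrophoresis of FAM-labeled fragments. Analysis: bidirectional, DMSO as baseline.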
# [18] = ATG_GLI_CIS: Attagene CIS-FACTORIAL HepG2 Assay for human Zinc Finger Protein GLI1 (AID 2282945); details: HepG2, Attagene cis-factorial reporter mRNA, GLI element; actives raise or lower the signal
# Procedure, shortened: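 Transiently transfected HepG2 cells report endogenous transcription factor activity via cis-element-driven reporter units. After 24 h compound exposure, reporter mRNA was measured by RT-PCR with capillary electrophoresis; bidirectional fitting against DMSO baseline.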
# [19] = ATG_ERE_CIS: Attagene CIS-FACTORIAL HepG2 Assay for Estrogen Response Element (ERE) (AID 2282940); details: HepG2 ERE cis-reporter, Attagene RNA transcript; actives raise or lower the signal
# Procedure, shortened: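 After a 24 h chemical treatment, RNA from reporter-transfected HepG2 cells is reverse-transcribed, PCR-amplified and fluorescently labelled. Fragments separated by capillary electrophoresis give reporter signal; DMSO serves as negative control.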
# [20] = ATG_M_61_CIS: Attagene CIS-FACTORIAL HepG2 Assay for M61 Transcription Factor (Internal Marker) (AID 2282937); details: HepG2 Attagene CIS-FACTORIAL M61 internal marker reporter; actives raise or lower the signal
# Procedure, shortened: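 Readout: fluorescent reporter mRNA fragments resolved by capillary electrophoresis after RT-PCR. Transiently transfected human HepG2 cells carried MRTU constructs reporting endogenous TF activity; 24 h chemical exposure; gain or loss of signal fitted relative to DMSO.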
smiles,measurement,setting,value
CCCCCCc1ccc(O)cc1O,outcome,[1],inactive
same,outcome,[2],inactive
same,AC50,[3],33.4 µM (active)
same,AC50,[4],44.4 µM (active)
same,outcome,[5],inactive
same,outcome,[6],inactive
same,outcome,[7],inactive
same,outcome,[8],inactive
same,outcome,[9],inactive
same,outcome,[10],inactive
same,outcome,[11],inactive
same,AC50,[12],52.7 µM (active)
same,outcome,[13],inactive
same,outcome,[14],inactive
same,outcome,[15],inactive
same,outcome,[16],inactive
same,outcome,[17],inactive
same,outcome,[18],inactive
COc1ccc(-n2nc(C(F)F)cc2-c2ccc(S(C)=O)cc2)cc1 (configuration not stated),outcome,[1],inactive
same,outcome,[2],inactive
same,AC50,[3],5.24 µM (active)
same,outcome,[4],inactive
same,outcome,[5],inactive
same,outcome,[6],inactive
same,outcome,[7],inactive
same,outcome,[8],inactive
same,outcome,[9],inactive
same,outcome,[10],inactive
same,outcome,[11],inactive
same,outcome,[12],inactive
same,outcome,[13],inactive
same,outcome,[19],inactive
same,outcome,[14],inactive
same,outcome,[15],inactive
same,outcome,[16],inactive
same,outcome,[17],inactive
same,outcome,[18],inactive
CCCCC(CC)COC(=O)c1ccc(C(=O)OCC(CC)CCCC)cc1 (configuration not stated),outcome,[1],inactive
same,outcome,[2],inactive
same,outcome,[3],inactive
same,outcome,[4],inactive
same,AC50,[5],66 µM (active)
same,outcome,[6],inactive
same,outcome,[7],inactive
same,outcome,[8],inactive
same,outcome,[9],inactive
same,outcome,[10],inactive
same,outcome,[11],inactive
same,outcome,[12],inactive
same,outcome,[14],inactive
same,outcome,[15],inactive
same,outcome,[16],inactive
same,outcome,[17],inactive
same,outcome,[18],inactive
CC(C)=CCCC(C)=CC=O,AC50,[1],162 µM (active)
same,outcome,[2],inactive
same,outcome,[3],inactive
same,AC50,[4],183 µM (active)
same,AC50,[5],78.9 µM (active)
same,AC50,[6],137 µM (active)
same,outcome,[7],inactive
same,AC50,[8],139 µM (active)
same,outcome,[9],inactive
same,outcome,[11],inactive
same,outcome,[20],inactive
same,AC50,[12],100 µM (active)
same,outcome,[13],inactive
same,AC50,[19],100 µM (active)
same,outcome,[14],inactive
same,outcome,[15],inactive
same,outcome,[16],inactive
same,outcome,[17],inactive
same,outcome,[18],inactive
CNS(=O)(=O)c1cc(C(=O)N2CCC(CCN3C4CCC3CC(n3c(C)nc5ccccc53)C4)(c3cccc(F)c3)CC2)c(Cl)cc1F (configuration not stated),outcome,[1],inactive
same,outcome,[2],inactive
same,outcome,[3],inactive
same,AC50,[4],7.55 µM (active)
same,outcome,[5],inactive
same,outcome,[6],inactive
same,outcome,[7],inactive
same,outcome,[8],inactive
same,outcome,[9],inactive
same,outcome,[11],inactive
same,outcome,[20],inactive
same,outcome,[12],inactive
same,outcome,[13],inactive
same,outcome,[14],inactive
same,outcome,[15],inactive
same,outcome,[16],inactive
same,outcome,[17],inactive
same,outcome,[18],inactive
CCCC(=O)OCC,outcome,[1],inactive
same,outcome,[2],inactive
same,outcome,[3],inactive
same,outcome,[4],inactive
same,outcome,[5],inactive
same,outcome,[6],inactive
same,outcome,[7],inactive
same,outcome,[8],inactive
same,outcome,[9],inactive
same,outcome,[10],inactive
same,outcome,[11],inactive
same,outcome,[12],inactive
same,outcome,[19],inactive
same,outcome,[14],inactive
same,outcome,[15],inactive
same,outcome,[16],inactive
same,outcome,[17],inactive
same,outcome,[18],inactive
O=C(O)c1cccc(N(Cc2cccnc2)c2ccc(OC(F)F)c(OC(F)F)c2)c1,outcome,[1],inactive
same,outcome,[2],inactive
same,outcome,[3],inactive
same,outcome,[4],inactive
same,outcome,[5],inactive
same,outcome,[6],inactive
same,outcome,[7],inactive
same,outcome,[8],inactive
same,outcome,[9],inactive
same,outcome,[10],inactive
same,outcome,[11],inactive
same,outcome,[12],inactive
same,outcome,[13],inactive
same,outcome,[14],inactive
same,outcome,[15],inactive
same,outcome,[16],inactive
same,outcome,[17],inactive
same,outcome,[18],inactive

# Source: PubChem BioAssay (EPA / NIEHS)
